High-throughput results: PubChem, National Center for Advancing Translational Sciences (NCATS)
GLS inhibitor = glutaminase GLS (human) inhibition | GLS enzymatic activity, qHTS titration | 410,000 compounds, 0.21% hits | AID 624170 | O94925 | Potency, µM (doses to about 45.5 µM), hits mostly inhibitors
Target sequence (O94925 whole entry, looked up): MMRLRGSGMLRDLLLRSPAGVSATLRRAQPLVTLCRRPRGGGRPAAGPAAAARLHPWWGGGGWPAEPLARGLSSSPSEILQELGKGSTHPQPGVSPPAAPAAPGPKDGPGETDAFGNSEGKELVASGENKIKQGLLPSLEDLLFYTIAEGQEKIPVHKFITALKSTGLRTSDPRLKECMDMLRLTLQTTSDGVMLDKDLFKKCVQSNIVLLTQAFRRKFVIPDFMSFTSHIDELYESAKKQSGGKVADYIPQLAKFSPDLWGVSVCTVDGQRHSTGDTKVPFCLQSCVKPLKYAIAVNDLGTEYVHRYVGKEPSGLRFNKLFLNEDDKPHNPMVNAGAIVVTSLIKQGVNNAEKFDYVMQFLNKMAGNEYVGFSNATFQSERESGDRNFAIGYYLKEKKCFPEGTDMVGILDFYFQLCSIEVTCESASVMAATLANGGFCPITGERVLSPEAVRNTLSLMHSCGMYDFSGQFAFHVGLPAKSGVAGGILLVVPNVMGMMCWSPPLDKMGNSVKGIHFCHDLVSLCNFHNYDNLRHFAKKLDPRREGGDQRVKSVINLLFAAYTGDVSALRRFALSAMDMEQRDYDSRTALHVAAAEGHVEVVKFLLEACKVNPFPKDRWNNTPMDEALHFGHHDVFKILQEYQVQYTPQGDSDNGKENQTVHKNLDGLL
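Compounds were pin-transferred onto hKGA, after which L-glutamine (1 mM solution) and a detection mix of glutamate oxidase, HRP and Amplex Red were added. Initial and 30 min RT fluorescence reads were collected.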
Sfp PPTase inh = inhibitors of Bacillus subtilis Sfp phosphopantetheinyl transferase; Biochemical Sfp PPTase activity, qHTS; Potency, µM, hits mostly inhibitors; 310,000 compounds, 3.5% hits;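 note: the enzyme is Sfp with the accession as filed and its product quenches rhodamine fluorescence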
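With Hepes-Na pH 7.6 buffer containing 10 mM MgCl2, Sfp (15 nM) modified BHQ-2-YbbR (12.5 uM) using rhodamine-CoA (5 uM). Two reads 30 minutes apart at 525/598 nm yielded each well's rate.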
TrxR1 substrate = substrates of rat thioredoxin reductase 1; purified TrxR1 substrate turnover, NADPH consumption readout; AID 588456; 390,000 compounds, 0.01% hits; O89049; Potency, µM (doses to about 114 µM); note: nearly all actives have a fitted effect of over 50% in size
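Rat TrxR1, dispensed at 90 nM, was prereduced with 400 uM NADPH (final) for 5 min at ~22 deg C, then incubated with compound 15 min before 400 uM selenite. A first-read NADPH fluorescence drop versus no-compound background flagged substrates.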
TrxR1 inh = rat TrxR1 inhibition | Potency, µM (series often up to 114 µM), hits mostly inhibitors | recombinant rTrxR1, NADPH fluorescence consumption, selenite substrate | 390,000 compounds, 1% hits; note: nearly all actives have a fitted effect of over 65% in size
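Rat TrxR1 (90 nM in the dispensed reagent) was pre-reduced with 400 uM NADPH for 5 min at room temperature, then incubated with compound for 15 min. After 400 uM selenite was added, NADPH fluorescence (Ex 340/Em 450 nm) was followed for 8 min.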
VDR inh = inhibitors of human vitamin D receptor. P11473. VDR-SRC2-3 peptide fluorescence polarization, 2 h. Potency, µM, actives largely listed as inhibitors. 400,000 compounds, 0.93% hits. AID 504847
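VDR–SRC2-3 interaction, FP format. Cmpds 23 nl via pintool, brief spin, 2 h ambient incubation.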
GCN5L2 inh = blocks human GCN5L2 histone acetyltransferase. 390,000 compounds, 0.21% hits. Q92830. GCN5L2 HAT assay, ThioGlo1 CoA-SH fluorescence. Potency, µM (series often up to 58.9 µM), usual class: inhibitors
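Fluorescence readout, Ex340nm/Em540nm: ThioGlo1 (50uM final) reacts with free CoA thiol released as 20nM GCN5L2 acetylates H3(1-25) peptide (75uM) using acetyl-CoA (70uM). Compound and enzyme sat 15 min beforehand; 20 min room-temperature reaction.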
Of the large screens only hits and unclear results are named; the others gave an inactive call; ! = a repeat was not active. Compounds with a hit are over-represented: about 3.8% of the library has one in this group of screens. Calls come from the whole dose curve; as a rule, active = well fitted curve in the direction sought with a large enough effect; inconclusive = small, poorly fitted or top-dose-only effect, or another doubt; inactive = no such curve, though single readings can be large; an effect the other way counts as inactive or inconclusive.

Cc1ccccc1-n1nc(-c2cccnc2)cc1C(=O)N/N=C/c1ccncc1	none
Cn1cnc([N+](=O)[O-])c1Sc1nnc(-c2cccnc2)n1C	TrxR1 inh 0.63µM
CCOC(=O)N1CCN([N+]([O-])=NOc2cc(O/N=[N+](\[O-])N(C)C)c([N+](=O)[O-])cc2[N+](=O)[O-])CC1	Sfp PPTase inh inconclusive, TrxR1 inh 28.2µM (no result: GLS inhibitor, GCN5L2 inh)
COC(=O)c1c(NC(=O)CCC(=O)O)sc(Cc2ccccc2)c1C	none
CN1C(=O)/C(=C2\SC(N3CCCCCC3)=NC2=O)c2ccccc21	none
Cc1ccc(C2CC(=O)N3CN(c4ccc(Br)cc4)CSC3=C2C#N)o1 (configuration not stated)	Sfp PPTase inh 1.3µM, TrxR1 inh inconclusive, VDR inh 45µM, GCN5L2 inh inconclusive
CCCCC1=CC2=C(c3ccco3)C(=O)C(C)(OC(=O)c3ccc(OC)cc3)C(=O)C2=CN1C1CCCCC1 (configuration not stated)	Sfp PPTase inh 56.2µM!, VDR inh inconclusive
Cc1ccccc1C(=O)Nc1nnc(S(=O)(=O)N(C)Cc2ccco2)s1	Sfp PPTase inh 45µM, TrxR1 inh 45µM, VDR inh inconclusive
Oc1ccc2oc3c(c2c1/C=N/n1cnnc1)CCCC3	none
NC(=O)C1CCN(C2=C(NS(=O)(=O)c3ccc(Cl)cc3)C(=O)c3ccccc3C2=O)CC1	TrxR1 inh 20µM
Cc1ccccc1OCC(=O)N/N=C/c1ccc(N2CCOCC2)o1	Sfp PPTase inh 20µM, TrxR1 inh inconclusive, VDR inh 39.8µM
CCN1C(=O)/C(=C/C=C2/Sc3ccc4ccccc4c3N2CCO)SC1=S	Sfp PPTase inh 50.1µM
COc1ccc(CNc2cc(-c3ccccc3OC)ncn2)c(OC)c1	Sfp PPTase inh 89µM, VDR inh inconclusive (no result: GLS inhibitor, TrxR1 substrate, TrxR1 inh)
O=C(NCC(=O)N1CCN(S(=O)(=O)c2ccccc2F)CC1)c1ccc2ccccc2c1	none (no result: Sfp PPTase inh)
COc1ccc(N(C(=O)c2cccnc2)S(=O)(=O)c2cccc([N+](=O)[O-])c2)cc1	none
CCN(CC)c1nc(N)nc(NS(=O)(=O)c2ccc(Cl)cc2)n1	none
Cn1cnc([N+](=O)[O-])c1Sc1nc2ccccc2[nH]1	Sfp PPTase inh inconclusive, TrxR1 inh 3.55µM
O=C(c1ccc2nc(-c3ccco3)c(-c3ccco3)nc2c1)N1CCN(c2ccccc2)CC1	Sfp PPTase inh inconclusive, TrxR1 inh inconclusive, GCN5L2 inh inconclusive
O=C(CSc1nnc(Cc2cccs2)n1Cc1ccco1)Nc1ccc(Cl)cc1Cl	Sfp PPTase inh 28µM, TrxR1 inh inconclusive
CC(C)(C)OC1NS(=O)(=O)OCC1NCOC(Cl)(Cl)Cl (configuration not stated)	Sfp PPTase inh 12.6µM, TrxR1 inh 1.78µM, VDR inh inconclusive
O=C(Nc1ccccc1)c1ccc2c(O)c(S(=O)(=O)c3ccc(Cl)cc3)c(=O)[nH]c2c1	none (no result: Sfp PPTase inh)
COc1ccc(OCC(=O)Nn2c(-c3ccc(OC)cc3)nc3ccccc3c2=O)cc1	none
Nc1c(Cl)ncnc1N/N=C/c1ccc(O)cc1	Sfp PPTase inh 56.2µM
O=C(CSc1nc(-c2ccccc2)nc2c1Cc1ccccc1O2)Nc1ccc(C(=O)O)cc1	GLS inhibitor inconclusive, Sfp PPTase inh 79µM, GCN5L2 inh 28µM
N#Cc1ccc(S(=O)(=O)Nc2ccc3ccccc3n2)cc1	none
COc1ccc2nc(Sc3c([N+](=O)[O-])nc(C)n3Cc3ccccc3)[nH]c2c1	TrxR1 inh 7.08µM
CC(=O)C1=C(C)NC(SCC(N)=O)=C(C#N)C1c1ccco1 (configuration not stated)	Sfp PPTase inh 89.1µM
O=[N+]([O-])c1ccc(O)c(NC(=S)Nc2ccccc2)c1	Sfp PPTase inh 50.1µM, TrxR1 inh inconclusive, VDR inh inconclusive
Cc1ccccc1NC(=S)NC(C)CCc1ccccc1 (configuration not stated)	none
COc1ccc(C(N)CCc2ccc(C)o2)cc1 (configuration not stated)	none
COc1ccc(-c2n(CC(=O)OC3CC(C)CCC3C(C)C)c3ccccc3[n+]2C)cc1 (configuration not stated)	none
COc1ccc2nc(N3CCCCC3)c(C#N)cc2c1	Sfp PPTase inh 79µM
O=C(CCl)Nc1ccccc1Sc1ccccc1	TrxR1 inh 40µM
O=C(c1c(O)c2ccc(Cl)cc2[nH]c1=O)C1CC1	Sfp PPTase inh 44.7µM! (no result: GLS inhibitor, TrxR1 substrate, TrxR1 inh)
CC12CCC(c3c1nc1ccccc1[n+]3[O-])C2(C)C (configuration not stated)	GLS inhibitor inconclusive, VDR inh 70.8µM
Cc1ccc(C)c2[nH]c(=O)c(CN(CCN3CCOCC3)Cc3nnnn3CC3CCCO3)cc12 (configuration not stated)	Sfp PPTase inh inconclusive, TrxR1 inh inconclusive
S=c1nc[nH]c2c1cnn2-c1ccccc1	Sfp PPTase inh 18µM
C#CC(C)(C)NC(=O)c1ccc(-c2ccccc2F)cc1	none
O=c1nc2ccccc2c(NS(=O)(=O)c2ccc(Cl)cc2)n1-c1ccccc1	GCN5L2 inh 3.16µM
CNc1nc(-c2ccc3c(c2)OCO3)nc2ccccc12	none (no result: GLS inhibitor, TrxR1 substrate, TrxR1 inh)
COc1ccc(NC(=O)Nc2cccs2)cc1OC	Sfp PPTase inh 44.7µM
CC(C)CCNC(=O)CN(C)S(=O)(=O)c1cccc2nsnc12	none
COc1ccc2[nH]c(=O)c(C(=O)O)cc2c1	none
COc1cccc(N2C(=O)[C@H]3C(C(=O)c4cnccn4)=NN[C@H]3C2=O)c1	Sfp PPTase inh 79.4µM
CCOC(=O)c1c(O)c(O)c(C(=O)OCC)n1-c1ccccc1	Sfp PPTase inh 31.6µM
Cc1nnc(N2C(=O)C(O)=C(C(=O)c3ccco3)C2c2cccc3ccccc23)s1 (configuration not stated)	Sfp PPTase inh inconclusive, TrxR1 inh inconclusive
O=C1c2ccccc2C(=O)N1CCSc1n[nH]c(=S)s1	Sfp PPTase inh 50µM, VDR inh inconclusive, GCN5L2 inh inconclusive
O=C(OCN1C(=O)c2ccccc2C1=O)c1cccnc1SC(F)F	none
Oc1c(Br)cc(Br)c(/C=N/n2c(-c3ccccc3)n[nH]c2=S)c1Br	Sfp PPTase inh inconclusive, VDR inh inconclusive, GCN5L2 inh 28µM
c1ccc(Nc2nc(NCC3CCCO3)c3ccccc3n2)cc1 (configuration not stated)	Sfp PPTase inh inconclusive
CCC(=S)/C=C1\Sc2ccccc2N1CCCS(=O)(=O)O	TrxR1 inh inconclusive, VDR inh 70.8µM
